Legend:
U-2932 [1] = experiment: growth inhibition by drug alone (1 - RLU/untreated control) (fraction); higher = stronger inhibition; conditions: 177Lu-lilotomab satetraxetan 0 ug/ml
Method in brief: (§1)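 RIVA or U-2932 cells were left untreated or pretreated for 18 h with a radiolabelled anti-CD37 antibody conjugate (~600 MBq/mg) at 0.5 µg/ml for RIVA or 1 µg/ml for U-2932. The cells were then washed and seeded at 3,000 cells/well on plates pre-printed with the Selleck Cambridge Cancer Compound library, dosed at 10/100 nM for RIVA and 10/1,000 nM for U-2932. From day 3, RealTime-Glo luminescence was read daily after 1 h at 37°C. Growth inhibition was taken as one minus RLU over the mean of the untreated no-drug wells, of which there were 48 per plate.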

RIVA [2] = experiment: as above; conditions: 177Lu-lilotomab satetraxetan 0 ug/ml
Method in brief: as §1

U-2932 [3] = experiment: growth inhibition by drug plus 177Lu-lilotomab satetraxetan (1 - RLU/untreated control) (fraction); higher = stronger inhibition; conditions: 177Lu-lilotomab satetraxetan 1 ug/ml
Method in brief: as §1

RIVA [4] = experiment: as above; conditions: 177Lu-lilotomab satetraxetan 0.5 ug/ml
Method in brief: as §1

Compound | growth inhibition by drug alone (U-2932 [1]; 10 nM, time (day): 3) | growth inhibition by drug alone (U-2932 [1]; 10 nM, time (day): 4) | growth inhibition by drug alone (U-2932 [1]; 10 nM, time (day): 5) | growth inhibition by drug alone (U-2932 [1]; 10 nM, time (day): 6) | growth inhibition by drug alone (U-2932 [1]; 1000 nM, time (day): 3) | growth inhibition by drug alone (U-2932 [1]; 1000 nM, time (day): 4) | growth inhibition by drug alone (U-2932 [1]; 1000 nM, time (day): 5) | growth inhibition by drug alone (U-2932 [1]; 1000 nM, time (day): 6) | growth inhibition by drug alone (RIVA [2]; 10 nM, time (day): 3) | growth inhibition by drug alone (RIVA [2]; 10 nM, time (day): 4) | growth inhibition by drug alone (RIVA [2]; 10 nM, time (day): 5) | growth inhibition by drug alone (RIVA [2]; 10 nM, time (day): 6) | growth inhibition by drug alone (RIVA [2]; 100 nM, time (day): 3) | growth inhibition by drug alone (RIVA [2]; 100 nM, time (day): 4) | growth inhibition by drug alone (RIVA [2]; 100 nM, time (day): 5) | growth inhibition by drug alone (RIVA [2]; 100 nM, time (day): 6) | growth inhibition by drug plus 177Lu-lilotomab satetraxetan (U-2932 [3]; 10 nM, time (day): 3) | growth inhibition by drug plus 177Lu-lilotomab satetraxetan (U-2932 [3]; 10 nM, time (day): 4) | growth inhibition by drug plus 177Lu-lilotomab satetraxetan (U-2932 [3]; 10 nM, time (day): 5) | growth inhibition by drug plus 177Lu-lilotomab satetraxetan (U-2932 [3]; 10 nM, time (day): 6) | growth inhibition by drug plus 177Lu-lilotomab satetraxetan (U-2932 [3]; 1000 nM, time (day): 3) | growth inhibition by drug plus 177Lu-lilotomab satetraxetan (U-2932 [3]; 1000 nM, time (day): 4) | growth inhibition by drug plus 177Lu-lilotomab satetraxetan (U-2932 [3]; 1000 nM, time (day): 5) | growth inhibition by drug plus 177Lu-lilotomab satetraxetan (U-2932 [3]; 1000 nM, time (day): 6) | growth inhibition by drug plus 177Lu-lilotomab satetraxetan (RIVA [4]; 10 nM, time (day): 3) | growth inhibition by drug plus 177Lu-lilotomab satetraxetan (RIVA [4]; 10 nM, time (day): 4) | growth inhibition by drug plus 177Lu-lilotomab satetraxetan (RIVA [4]; 10 nM, time (day): 5) | growth inhibition by drug plus 177Lu-lilotomab satetraxetan (RIVA [4]; 10 nM, time (day): 6) | growth inhibition by drug plus 177Lu-lilotomab satetraxetan (RIVA [4]; 100 nM, time (day): 3) | growth inhibition by drug plus 177Lu-lilotomab satetraxetan (RIVA [4]; 100 nM, time (day): 4) | growth inhibition by drug plus 177Lu-lilotomab satetraxetan (RIVA [4]; 100 nM, time (day): 5) | growth inhibition by drug plus 177Lu-lilotomab satetraxetan (RIVA [4]; 100 nM, time (day): 6)
Cc1ccc(-c2csc3ncnc(SCCC(=O)O)c23)cc1 | 0.0174 | -0.014 | -0.0343 | -0.0333 | -0.00216 | -0.0356 | -0.0409 | 0.0278 | -0.135 | -0.215 | -0.266 | -0.425 | -0.333 | -0.33 | -0.376 | -0.529 | -0.0558 | -0.00644 | 0.0127 | 0.0699 | -0.0374 | 0.018 | 0.0424 | 0.16 | 0.458 | 0.495 | 0.522 | 0.525 | 0.365 | 0.436 | 0.45 | 0.472
CNC(=O)c1cc(COc2nnc(Nc3ccc(Cl)cc3)c3ccoc23)ccn1 [Telatinib (BAY 57-9352)] | -0.0124 | 0.00544 | -0.0774 | -0.272 | -0.0825 | -0.0325 | -0.0739 | -0.229 | -0.0398 | -0.0876 | -0.128 | -0.281 | -0.214 | -0.207 | -0.212 | -0.315 | -0.0402 | -0.000867 | 0.00308 | 0.0503 | -0.145 | -0.0474 | -0.0515 | 0.00564 | 0.351 | 0.487 | 0.503 | 0.502 | 0.316 | 0.416 | 0.413 | 0.391
COc1ncc(-c2ccc3nccc(-c4ccnnc4)c3c2)cc1NS(=O)(=O)c1ccc(F)cc1F | 0.726 | 0.786 | 0.81 | 0.821 | 0.87 | 0.935 | 0.961 | 0.972 | 0.856 | 0.892 | 0.918 | 0.933 | 0.898 | 0.925 | 0.943 | 0.953 | 0.744 | 0.769 | 0.769 | 0.768 | 0.908 | 0.958 | 0.976 | 0.982 | 0.897 | 0.937 | 0.952 | 0.961 | 0.937 | 0.963 | 0.97 | 0.975
CN1CCC(CNc2ccc3ncc(-c4cccc(OC(F)(F)F)c4)n3n2)CC1 [SGI-1776 free base] | 0.04 | 0.0462 | -0.0159 | -0.415 | 0.131 | 0.115 | 0.0463 | -0.00407 | -0.104 | -0.155 | -0.336 | -0.875 | -0.453 | -0.367 | -0.351 | -0.438 | -0.0394 | 0.0134 | 0.0445 | 0.0394 | 0.154 | 0.125 | 0.168 | 0.265 | 0.428 | 0.539 | 0.541 | 0.561 | 0.302 | 0.441 | 0.445 | 0.462
O=C1c2ccccc2-c2nc3nonc3nc21 | 0.122 | 0.0829 | -0.0474 | -0.0365 | 0.144 | 0.236 | 0.193 | 0.28 | -0.0244 | -0.0693 | -0.283 | -0.811 | -0.571 | -0.488 | -0.554 | -0.831 | 0.0325 | 0.0601 | 0.0603 | 0.0121 | 0.496 | 0.527 | 0.536 | 0.582 | 0.417 | 0.519 | 0.528 | 0.542 | 0.116 | 0.288 | 0.31 | 0.332
COc1cc(C(=O)NC(=S)Nc2cccc(NC(=O)c3ccccc3)c2)cc(OC)c1OC | 0.147 | 0.139 | 0.0192 | -0.0981 | 0.0988 | 0.139 | 0.108 | 0.0418 | 0.0482 | 0.0356 | 0.0061 | -0.153 | 0.0949 | 0.0458 | 0.00408 | -0.0801 | 0.0383 | 0.0678 | 0.111 | 0.148 | -0.0454 | 0.0986 | 0.0849 | 0.125 | 0.491 | 0.568 | 0.58 | 0.595 | 0.562 | 0.589 | 0.588 | 0.568
CC(=O)c1c(C)c2cnc(Nc3ccc(N4CCNCC4)cn3)nc2n(C2CCCC2)c1=O | 0.0532 | 0.0389 | -0.0177 | -0.186 | -0.0353 | -0.0097 | -0.082 | -0.259 | -0.0338 | -0.0722 | -0.148 | -0.339 | -0.149 | -0.13 | -0.138 | -0.285 | -0.0112 | 0.0266 | 0.0227 | 0.0699 | -0.111 | -0.00616 | -0.0131 | -0.0632 | 0.392 | 0.527 | 0.548 | 0.545 | 0.281 | 0.427 |  | 
